Compound activity as filed in PubChem BioAssay.
NPSR antag = qHTS Assay for Antagonists of the Neuropeptide S Receptor: cAMP Signal Transduction. CHO-NPSR cells, cAMP TR-FRET, antagonist mode. Potency, µM (highest dose often 38.3 µM), hits mostly inhibitors. 220,000 compounds, 1% hits; further: nearly all actives have a fitted effect of over 50% in size
ALDH1A1 block = qHTS Assay for Inhibitors of Aldehyde Dehydrogenase 1 (ALDH1A1). Purified ALDH1A1, NADH fluorescence, propionaldehyde substrate. 220,000 compounds, 7.3% hits. Aldehyde dehydrogenase 1A1 (Homo sapiens), P00352. Potency, µM (titrated, usually from 75.3 µM), hits mostly inhibitors; active means well fitted inhibition curve with a large enough effect, not every such curve was filed as active; inconclusive means small, poorly fitted or top-dose-only effect, or another doubt; inactive means no such curve, though single readings can be large or run the other way
HPGD block = qHTS Assay for Inhibitors of HPGD (15-Hydroxyprostaglandin Dehydrogenase); Potency, µM, usual class: inhibitors; 150,000 compounds, 4.3% hits; 15-hydroxyprostaglandin dehydrogenase [NAD(+)] (Homo sapiens), P15428; purified HPGD, NADH fluorescence kinetic, PGE2 substrate; active means well fitted inhibition curve with a large enough effect, not every such curve was filed as active; inconclusive means small, poorly fitted or top-dose-only effect, or another doubt; inactive means no such curve, though single readings can be large or run the other way
Target sequence (P15428 whole entry, looked up): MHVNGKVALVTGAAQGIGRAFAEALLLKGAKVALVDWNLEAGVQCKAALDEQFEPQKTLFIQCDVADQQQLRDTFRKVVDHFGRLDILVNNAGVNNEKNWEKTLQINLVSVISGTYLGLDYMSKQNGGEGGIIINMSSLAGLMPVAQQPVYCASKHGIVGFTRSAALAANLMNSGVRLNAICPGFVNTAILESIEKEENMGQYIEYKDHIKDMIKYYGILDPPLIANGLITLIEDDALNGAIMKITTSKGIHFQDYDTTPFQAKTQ
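NADH formation kinetics: reaction with 30 uM PGE2 and 1 mM NAD+ (final), 20 nM enzyme, Tris-HCl pH 8 with Tween 20, after 15 min compound preincubation at room temperature. Fluorescence change, last versus first of five reads.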
ALOX12 inhib = qHTS Assay for Inhibitors of 12-hLO (12-human lipoxygenase); 150,000 compounds, 0.12% hits; Potency, µM (highest dose often 57.1 µM), hits mostly inhibitors; AID 1452, 2008; purified 12-hLO, xylenol orange hydroperoxide absorbance; further: nearly all actives have a fitted effect of over 55% in size
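Purified human 12hLO (150 nM), preincubated 15 min with compound, then 40 uM arachidonic acid for 30 min, room temperature, Hepes pH 7.0 with 0.01% Triton X-100. Hydroperoxide detected by ferrous iron/xylenol orange; 573/405 nm absorbance ratio gives reaction progress.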
IMPase Li inh = qHTS Assay for Identifying the Cell-Membrane Permeable IMPase Inhibitors: Potentiation with Lithium. 210,000 compounds, 0.35% hits. AID 1457, 2008. CHO-M1 cells, IP1 TR-FRET (IP-One), carbachol + lithium. Potency, µM (highest dose often 59.4 µM), hits mostly inhibitors;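 further: IP1 builds up when IMPase is blocked and the TR-FRET signal falls; nearly all actives have a fitted effect of over 50% in size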
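CHO cells stably expressing M1 receptor (2000/well) were cultured 16–30 h, then exposed to compounds with a small lithium addition for 30 min at 37C. IP1 was measured by TR-FRET competition; AC50 from Hill fits.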
IMPase cell inh = qHTS Assay for Identifying the Cell-Membrane Permeable IMPase Inhibitors; 120,000 tested, under 10 active; Inositol monophosphatase 1 (Rattus norvegicus), P97697; inhibition (IP1 accumulation), % at 46.1 µM; CHO-M1 cells, IP1 accumulation, HTRF TR-FRET ratio; AID 901, 2007; active means well fitted curve in the direction sought with a large enough effect in the signal ratio, not every such curve was filed as active; inconclusive means small, poorly fitted or top-dose-only effect, or a change in a side signal; inactive means no such curve, though single readings can be large or run the other way; the % refers to the signal ratio;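 further: cells stimulated with carbachol in lithium chloride buffer; higher means more IMPase inhibition seen as more IP1 and lower FRET ratio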
Target sequence (P97697 whole entry, looked up): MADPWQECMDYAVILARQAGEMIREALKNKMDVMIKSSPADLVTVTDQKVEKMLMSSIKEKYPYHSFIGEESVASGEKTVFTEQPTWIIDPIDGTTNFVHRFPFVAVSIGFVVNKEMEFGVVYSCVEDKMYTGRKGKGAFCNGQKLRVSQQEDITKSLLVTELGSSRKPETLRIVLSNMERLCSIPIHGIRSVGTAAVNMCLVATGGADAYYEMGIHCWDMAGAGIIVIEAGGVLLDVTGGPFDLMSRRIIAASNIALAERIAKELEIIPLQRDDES
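Carbachol-driven Gq signalling in CHO-M1 cells (2000/well) generates IP1. Compounds that block IMPase raise IP1 and so reduce the FRET signal from Eu-anti-IP1 and d2-IP1 after a 10 min room-temperature lysis.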
Each line names hits and unclear results; the compound was inactive in the other large screens. Compounds with a hit are over-represented: about 8.9% of the library has one in this group of screens. Unless noted, the call rests on the fitted dose curve; in most records, active means well fitted curve in the direction sought with a large enough effect; inconclusive means small, poorly fitted or top-dose-only effect, or another doubt; inactive means no such curve, though single readings can be large; an effect the other way counts as inactive or inconclusive.

COc1ccccc1C(=O)NC1(C(F)(F)F)C(=O)Nc2c1c(=O)[nH]c(=O)n2CCc1ccccc1 (centres undefined)	none (no result: NPSR antag, ALDH1A1 block, HPGD block, ALOX12 inhib, IMPase Li inh)
Cc1sc(NC(=O)c2ccccc2F)c(CN2CCCCC2)c1C	none (no result: IMPase cell inh)
N=C1C(c2ccccc2)=C(O)C2CCc3ccccc3N12 (centres undefined)	NPSR antag inconclusive, HPGD block 16µM
CCCCSc1nc2c(c(=O)[nH]c(=O)n2C)n1CCc1ccccc1	ALDH1A1 block 2.5µM
COc1ccc(/C=C/C2=CC(C)(C)NC(=S)N2)cc1	ALDH1A1 block 5.6µM (no result: HPGD block, ALOX12 inhib, IMPase cell inh)
COc1ccc(-n2c(=S)[nH]c3ccccc32)cc1	ALDH1A1 block 31.6µM, HPGD block 22.4µM
Cc1sc(N2C(=O)C3C(C2=O)[C@H]2C=C[C@@H]3C2)c(C#N)c1C (some centres undefined)	none (no result: ALDH1A1 block, HPGD block, ALOX12 inhib, IMPase Li inh, IMPase cell inh)
CC(=O)N1CCc2cc(C(=O)CN3CCCCC3)ccc21	ALDH1A1 block 22µM, HPGD block 16µM
Cc1ncc(CO)c2c1OC(C)(C)OC2	none
O=C(CSc1nc2ccccc2s1)N1CCN(C(=O)c2ccco2)CC1	ALDH1A1 block 14µM
O=C(NCc1ccccc1Cl)C1CCN(C(=O)c2sccc2-n2cccc2)CC1	ALDH1A1 block 1.41µM
Cc1[nH]nc(SCC(=O)N2CCC(C)CC2)c1[N+](=O)[O-]	ALDH1A1 block 10µM, HPGD block 6.3µM
N#CC1=C(N)NC(SCC(=O)c2ccc(Br)cc2)=C(C#N)C12CCCCC2	ALDH1A1 block 13µM (no result: IMPase cell inh)
Cc1cc(N=Nc2c(O)c3ccccc3[nH]c2=O)ccc1N=Nc1ccc(C(=O)N(C)C)cc1	none (no result: ALDH1A1 block, HPGD block, ALOX12 inhib, IMPase Li inh, IMPase cell inh)
CCOC(=O)C1CCCN(C2CC(=O)N(c3ccc(C)cc3)C2=O)C1 (centres undefined)	none
COc1ccc(N2CCN(C(=O)c3ccccc3)CC2)c([N+](=O)[O-])c1	ALDH1A1 block inconclusive (no result: HPGD block, ALOX12 inhib, IMPase cell inh)
O=S(=O)(c1ccc2c(c1)OCCO2)N(Cc1ccc(F)cc1)Cc1nnc(-c2cccs2)o1	ALDH1A1 block 4µM, HPGD block 4.5µM
O=c1cc(C(F)(F)F)[nH]c2ccccc12	none (no result: ALDH1A1 block, HPGD block, ALOX12 inhib, IMPase Li inh, IMPase cell inh)
COc1nc(SCC(=O)Nc2ccccc2Cl)nc(N(C)C)n1	none (no result: ALDH1A1 block, HPGD block, ALOX12 inhib, IMPase Li inh, IMPase cell inh)
CC(=O)c1ccc(N2CCN(C(=O)c3cc(-c4ccc5c(c4)OCO5)nc4ccccc34)CC2)cc1	ALDH1A1 block inconclusive, HPGD block inconclusive
CCNC(=S)N1CCN(C(c2ccccc2)c2ccccc2)CC1	ALDH1A1 block 3.2µM
CC(C)C[C@@H](N)C(=O)Nc1ccc2ccccc2c1	none (no result: NPSR antag, IMPase cell inh)
COc1ccc(Cl)cc1N(CC(=O)Nc1cccc(SC)c1)S(C)(=O)=O	none
CCOc1ccc(NC2=NCC(=O)N2CCc2ccccc2)cc1	NPSR antag inconclusive, ALDH1A1 block 25µM
Cc1c(C(=O)OC2CCC(C)CC2)[nH]c2c1C(=O)CCC2 (centres undefined)	ALDH1A1 block inconclusive
S=C(NCC1CCCO1)Nc1ccc(Cl)cc1 (centres undefined)	none (no result: IMPase cell inh)
COc1ccc(-n2c(SCC3CNC(=O)O3)nnc2-c2ccc(Cl)cc2)cc1 (centres undefined)	ALDH1A1 block 8.9µM (no result: IMPase cell inh)
COc1ccc(NS(=O)(=O)c2ccc(S(=O)(=O)N3CCOCC3)cc2)cc1	ALDH1A1 block 1.41µM (no result: HPGD block, ALOX12 inhib, IMPase cell inh)
CC1NC(=O)NC1CCCCCC(=O)NCCc1ccccc1 (centres undefined)	ALDH1A1 block inconclusive, HPGD block 25.1µM
O=C(COc1ccccc1)Nc1ccc2c(c1)C(=O)N(CC1CCCO1)C2=O (centres undefined)	ALDH1A1 block inconclusive (no result: HPGD block, ALOX12 inhib, IMPase cell inh)
COC(=O)C1=C(C)NC(=O)NC1c1ccc(-c2ccc(F)cc2)o1 (centres undefined)	none (no result: HPGD block, ALOX12 inhib, IMPase cell inh)
CCOC(=O)c1c(NC(=O)c2ccco2)sc(C(=O)N2CCCC2)c1C	ALDH1A1 block inconclusive, HPGD block 14µM
CC(=O)O[C@@H]1[C@H](OC(=O)CC(C)C)c2c(ccc3ccc(=O)oc23)OC1(C)C	none (no result: IMPase cell inh)
COC(=O)CC1=COC(O)C2C(CO)=CC[C@@H]12 (some centres undefined)	none (no result: NPSR antag, HPGD block, ALOX12 inhib, IMPase Li inh, IMPase cell inh)
COC(=O)c1cc(=O)nc2sc3cc(OC)ccc3n12	ALDH1A1 block 16µM
